# Experimental data as given in publication PMC5540273 (PLoS ONE, 2017).
# Read-outs that look alike come from different tables or passages of the source.
# Key:
# [1] = test system: PIK3CG; details: concentration: 1 μM, replicates: in singlicate; n = 1
# [2] = test system: T1, PIK4CB; details: concentration: 1 μM, replicates: in singlicate; n = 1
# T1 construct: gene PI4KB
# [3] = test system: PIKFYVE; details: concentration: 1 μM, replicates: in singlicate; n = 1
# [4] = test system: PIM1; details: concentration: 1 μM, replicates: in singlicate; n = 1
# [5] = test system: PIM2; details: concentration: 1 μM, replicates: in singlicate; n = 1
# [6] = test system: PIM3; details: concentration: 1 μM, replicates: in singlicate; n = 1
# [7] = test system: PIP5K1A; details: concentration: 1 μM, replicates: in singlicate; n = 1
# [8] = test system: PIP5K1C; details: concentration: 1 μM, replicates: in singlicate; n = 1
# [9] = test system: PIP5K2B; details: concentration: 1 μM, replicates: in singlicate; n = 1
# [10] = test system: T2, PIP5K2C; details: concentration: 1 μM, replicates: in singlicate; n = 1
# T2 construct: gene PIP4K2C
# [11] = test system: T3, PKAC-alpha; details: concentration: 1 μM, replicates: in singlicate; n = 1
# T3 construct: gene PRKACA
# [12] = test system: T4, PKAC-beta; details: concentration: 1 μM, replicates: in singlicate; n = 1
# T4 construct: gene PRKACB
# [13] = test system: PKMYT1; details: concentration: 1 μM, replicates: in singlicate; n = 1
# [14] = test system: PKN1; details: concentration: 1 μM, replicates: in singlicate; n = 1
# [15] = test system: PKN2; details: concentration: 1 μM, replicates: in singlicate; n = 1
# [16] = test system: PLK1; details: n = 1
# [17] = test system: PLK2; details: concentration: 1 μM, replicates: in singlicate; n = 1
# [18] = test system: PLK3; details: concentration: 1 μM, replicates: in singlicate; n = 1
# [19] = test system: PLK4; details: concentration: 1 μM, replicates: in singlicate; n = 1
# [20] = test system: PRKCD; details: concentration: 1 μM, replicates: in singlicate; n = 1
# [21] = concentration: 1 μM, replicates: in singlicate
# 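Further: KINOMEscan kinase panel screen.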
smiles,measurement,setting,value
COC(=O)c1c(-c2ccccc2)c2cc(Br)ccc2c(=O)n1Cc1ccc(NC(=O)CCC(=O)O)cc1,%Inh,[1],7%
same,%Inh,[2],0%
same,%Inh,[3],5%
same,%Inh,[4],4%
same,%Inh,[5],24%
same,%Inh,[6],3%
same,%Inh,[7],4%
same,%Inh,[8],0%
same,%Inh,[9],35%
same,%Inh,[10],0%
same,%Inh,[11],33%
same,%Inh,[12],0%
same,%Inh,[13],10%
same,%Inh,[14],0%
same,%Inh,[15],0%
same,%Inh,[16]; [21],0%
same,%Inh,[17],14%
same,%Inh,[18],5%
same,%Inh,[19],15%
same,%Inh,[20],0%
O=C(NCc1cccs1)c1cc(C(=O)c2c(Cl)cccc2Cl)c[nH]1 [GW823670],%Inh,[1],0%
same,%Inh,[2],0%
same,%Inh,[3],0%
same,%Inh,[4],5%
same,%Inh,[5],0%
same,%Inh,[6],0%
same,%Inh,[7],34%
same,%Inh,[8],0%
same,%Inh,[9],4%
same,%Inh,[10],0%
same,%Inh,[11],6%
same,%Inh,[12],3%
same,%Inh,[13],0%
same,%Inh,[14],0%
same,%Inh,[15],0%
same,%Inh,[16]; [21],0%
same,%Inh,[17],0%
same,%Inh,[18],0%
same,%Inh,[19],0%
same,%Inh,[20],0%
CCC(=O)c1c(-c2ccccc2)c2cc(Cl)ccc2c(=O)n1Cc1ccc(C(=O)O)cc1,%Inh,[1],0%
same,%Inh,[2],0%
same,%Inh,[3],0%
same,%Inh,[4],0%
same,%Inh,[5],0%
same,%Inh,[6],0%
same,%Inh,[7],18%
same,%Inh,[8],15%
same,%Inh,[9],0%
same,%Inh,[10],16%
same,%Inh,[11],0%
same,%Inh,[12],0%
same,%Inh,[13],1%
same,%Inh,[14],0%
same,%Inh,[15],0%
same,%Inh,[16]; [21],0%
same,%Inh,[17],7%
same,%Inh,[18],0%
same,%Inh,[19],0%
same,%Inh,[20],0%
COc1cc2nccc(Nc3ccc(OCc4ccc(NC(C)=O)cc4)cc3)c2cc1OC.Cl [GW440135],%Inh,[1],7%
same,%Inh,[2],4%
same,%Inh,[3],0%
same,%Inh,[4],8%
same,%Inh,[5],0%
same,%Inh,[6],0%
same,%Inh,[7],15%
same,%Inh,[8],32%
same,%Inh,[9],22%
same,%Inh,[10],25%
same,%Inh,[11],0%
same,%Inh,[12],0%
same,%Inh,[13],0%
same,%Inh,[14],44%
same,%Inh,[15],0%
same,%Inh,[16]; [21],12%
same,%Inh,[17],0%
same,%Inh,[18],0%
same,%Inh,[19],0%
same,%Inh,[20],11%
COC(=O)c1c(-c2ccccc2)c2cc(Br)ccc2c(=O)n1Cc1ccc(S(C)(=O)=O)cc1,%Inh,[1],1%
same,%Inh,[2],5%
same,%Inh,[3],0%
same,%Inh,[4],9%
same,%Inh,[5],14%
same,%Inh,[6],9%
same,%Inh,[7],19%
same,%Inh,[8],0%
same,%Inh,[9],23%
same,%Inh,[10],0%
same,%Inh,[11],11%
same,%Inh,[12],0%
same,%Inh,[13],0%
same,%Inh,[14],1%
same,%Inh,[15],0%
same,%Inh,[16]; [21],0%
same,%Inh,[17],17%
same,%Inh,[18],15%
same,%Inh,[19],32%
same,%Inh,[20],0%
CCC(=O)c1c(-c2ccccc2)c2cc(Cl)ccc2c(=O)n1Cc1cc(C(=O)NC2CC2)n(C)n1,%Inh,[1],0%
same,%Inh,[2],0%
same,%Inh,[3],25%
same,%Inh,[4],0%
same,%Inh,[5],0%
same,%Inh,[6],11%
same,%Inh,[7],0%
same,%Inh,[8],0%
same,%Inh,[9],32%
same,%Inh,[10],12%
same,%Inh,[11],0%
same,%Inh,[12],0%
same,%Inh,[13],5%
same,%Inh,[14],0%
same,%Inh,[15],0%
same,%Inh,[16]; [21],0%
same,%Inh,[17],2%
same,%Inh,[18],7%
same,%Inh,[19],10%
same,%Inh,[20],8%
Cc1nnc(-c2ccc3ncn(-c4ccc(S(C)=O)cc4)c3c2)o1 (stereo not drawn),%Inh,[1],0%
same,%Inh,[2],0%
same,%Inh,[3],19%
same,%Inh,[4],4%
same,%Inh,[5],1%
same,%Inh,[6],11%
same,%Inh,[7],0%
same,%Inh,[8],18%
same,%Inh,[9],5%
same,%Inh,[10],55%
same,%Inh,[11],12%
same,%Inh,[12],0%
same,%Inh,[13],0%
same,%Inh,[14],0%
same,%Inh,[15],0%
same,%Inh,[16]; [21],0%
same,%Inh,[17],0%
same,%Inh,[18],9%
same,%Inh,[19],14%
same,%Inh,[20],0%
COc1cc2ncn(-c3cc(OCc4ccncc4)c(C(N)=O)s3)c2cc1OC [GSK336313],%Inh,[1],12%
same,%Inh,[2],0%
same,%Inh,[3],0%
same,%Inh,[4],0%
same,%Inh,[5],0%
same,%Inh,[6],0%
same,%Inh,[7],0%
same,%Inh,[8],30%
same,%Inh,[9],22%
same,%Inh,[10],0%
same,%Inh,[11],0%
same,%Inh,[12],0%
same,%Inh,[13],0%
same,%Inh,[14],31%
same,%Inh,[15],0%
same,%Inh,[16]; 1 µM,81%
same,%Inh,[17],96.6%
same,%Inh,[18],55%
same,%Inh,[19],7%
same,%Inh,[20],0%
Nc1n[nH]c2nnc(-c3ccccc3)c(-c3ccccc3)c12 [GW554060],%Inh,[1],0%
same,%Inh,[2],0%
same,%Inh,[3],12%
same,%Inh,[4],0%
same,%Inh,[5],0%
same,%Inh,[6],0%
same,%Inh,[7],11%
same,%Inh,[8],47%
same,%Inh,[9],14%
same,%Inh,[10],14%
same,%Inh,[11],0%
same,%Inh,[12],16%
same,%Inh,[13],0%
same,%Inh,[14],20%
same,%Inh,[15],3%
same,%Inh,[16]; [21],8%
same,%Inh,[17],0%
same,%Inh,[18],0%
same,%Inh,[19],0%
same,%Inh,[20],3%
